The source of these data is PubChem BioAssay AID2499 (National Center for Advancing Translational Sciences (NCATS), 2010).

Results filed as inconclusive are left out. A number with no mark means an inactive call. Active and inactive are the calls of the source. Calls come from the whole dose curve; as a rule, active = well fitted inhibition curve with a large enough effect; inconclusive = small, poorly fitted or top-dose-only effect; inactive = flat fitted curve, though single readings scatter.

Galactokinase (Homo sapiens), sequence (P51570 whole entry, looked up): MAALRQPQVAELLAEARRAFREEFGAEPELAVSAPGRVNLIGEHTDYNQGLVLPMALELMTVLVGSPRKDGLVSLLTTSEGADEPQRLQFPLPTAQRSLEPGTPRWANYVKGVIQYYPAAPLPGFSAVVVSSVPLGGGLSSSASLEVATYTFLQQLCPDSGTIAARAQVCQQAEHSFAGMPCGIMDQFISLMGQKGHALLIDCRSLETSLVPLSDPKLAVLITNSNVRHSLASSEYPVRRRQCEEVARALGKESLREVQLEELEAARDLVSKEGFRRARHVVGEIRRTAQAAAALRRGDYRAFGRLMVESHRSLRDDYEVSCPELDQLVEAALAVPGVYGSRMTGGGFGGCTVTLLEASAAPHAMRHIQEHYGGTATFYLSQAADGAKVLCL

In this experiment the target is Galactokinase (Homo sapiens) (UniProt P51570). Briefly: Confirmation Assay for Inhibitors of Human Galactokinase (GALK): probe SAR. The conditions noted are these: purified GALK, Kinase-Glo ATP depletion luminescence; series mostly up to 115 µM; activity change, negative = inhibition: at the top concentration. The source says:
NIH Molecular Libraries Probe Production Centers Network [MLPCN] NIH Chemical Genomics Center [NCGC] MLPCN Grant: R03 MH085689-01 Assay Submitter (PI): Kent Lai (University of Utah School of Medicine, 50 N Mario Capecchi Drive, Salt Lake City, UT 84132) NCGC Assay Overview Inherited deficiency of galactose-1-phosphate uridyltransferase (GALT) can result in a potentially lethal disorder called Classic Galactosemia (OMIM 230400). Several lines of evidence indicate that an elevated level of galactose-1-phosphate (gal-1-p), the product of galactokinase (GALK), is a major, if not sole, pathogenic mechanism in patients with classic galactosemia. Therefore, finding inhibitors of GALK is a potential novel therapy for this inherent metabolic disease and is the long term goal of this project. Active compounds observed in the qHTS GALK assay (AID: 1868) were cherry picked and re-screened for validation. GALK (provided by Kent Lai) was assayed using ATP and D-(+)-Galactose (Sigma-Aldrich cat# G0750) as substrates. Promega Kinase-Glo Plus (cat# V3774) technology was used to detect the residual ATP following kinetic reaction. Briefly, the Kinase-Glo Plus contains Ultra-Glo [1] luciferase and D-luciferin which generates a bioluminescence signal from the remaining ATP. Kinase reactions with and without GALK were used as negative and positive controls together with Protein Tyrosine Phosphatase CD45 inhibitor (EMD Bioscience cat# 540215) which is shown to inhibit GALK activity.
NCGC Assay Protocol Summary: Three uL/well of ATP-buffer solution (35 uM ATP, 20mM HEPES pH8.0, 5 mM MgCl2, 60 mM NaCl, 1 mM DTT, 0.01% BSA final concentration) was dispensed into 1536-well, assay plates (Greiner, solid white medium-binding plates) with Aurora Discovery BioRAPTR Flying Reagent Dispenser (FRD; Beckton-Dickenson). Compound and control solution (23 nL) was transferred to the assay plate using the Kalypsys 1536-pin tool apparatus. One uL/well GALK-galactose solution (5 nM GALK, 100 uM galactose, 20 mM HEPES pH8.0, 5 mM MgCl2, 60 mM NaCl, 1 mM DTT, 0.01% BSA final concentration) was then added using the FRD yielding a total kinase reaction volume of 4 uL/ well. After 1 hour of room temperature incubation, 4 uL Kinase-Glo Plus reagent was added for a final assay volume of 8 uL/well. Luminescence was detected with the ViewLux plate reader (Perkin Elmer, Waltham, MA) after 2 min incubation using a 1 sec exposure time and 2x binning.
On the technique in general: Kinase-Glo reads ATP consumption through a luciferase reaction.
As to `O=C1CCC2=C1C1(CCCC1)N=C(Nc1nc3ccccc3o1)N2`, the Potency is 11.9 µM (active).
For the molecule `O=C1CCCC2=C1C1(CCCC1)N=C(Nc1nc3ccccc3n1Cc1ccccc1)N2`, the “activity change, negative = inhibition” value is -7.66%.
For `CC1CCC2(C1)N=C(Nc1nc3ccccc3o1)NC1=C2C(=O)CCC1` (centres undefined), the Potency is 11.9 µM (active).
In the case of `O=C1CCCC2=C1[C@@]1(CCC(c3ccccc3)C1)N=C(Nc1nc3ccccc3o1)N2` (some centres undefined), the “activity change, negative = inhibition” value was -22.8%.
Regarding `O=C1CCCC2=C1C1(CCCCC1)N=C(Nc1nc3ccccc3o1)N2`, the Potency is 13.3 µM (active).
In the case of `CC1(C)CC(=O)C2=C(C1)NC(Nc1nc3ccccc3o1)=NC2c1cccc(F)c1` (centres undefined), the “activity change, negative = inhibition” value was -4.97%.
Regarding `O=C1CC(c2ccccc2)CC2=C1C1(CCCCC1)N=C(Nc1nc3ccccc3o1)N2` (centres undefined), the “activity change, negative = inhibition” value was -21.5%.
Take `Cc1ccc2oc(NC3=NC4(CCCC4)C4=C(CCCC4=O)N3)nc2c1`: the Potency is 5.95 µM (active).
`CCC1CCC2(C1)N=C(Nc1nc3ccccc3o1)NC1=C2C(=O)CCC1` (centres undefined): the Potency result was “inactive”.
Take `Cc1nc(Nc2nc3ccccc3o2)nc2c1C(=O)CC(C)(C)C2`: the “activity change, negative = inhibition” value was -7.11%.
Take `COc1ccc(C2N=C(Nc3nc4ccccc4o3)NC3=C2C(=O)CC(C)(C)C3)cc1` (centres undefined): the “activity change, negative = inhibition” value was -22.4%.
Regarding `O=C1CCCC2=C1C(c1ccccc1Cl)N=C(Nc1nc3ccccc3o1)N2` (centres undefined), the Potency is 0.595 µM (active).
On the same count and under the same terms, as for `O=C1CCCC2=C1C1(CCSC1)N=C(Nc1nc3ccccc3o1)N2` (centres undefined), the figure is 2.66 µM (active).
In the case of `CC1(C)CC(=O)C2=C(C1)NC(Nc1nc3ccccc3o1)=NC2c1cccc(O)c1` (centres undefined), the Potency is 21.1 µM (active).
For `COc1ccccc1C1N=C(Nc2nc3ccccc3o2)NC2=C1C(=O)CC(C)(C)C2` (centres undefined), the “activity change, negative = inhibition” value is -2.26%.
Regarding `O=C1CCC2=C1C(c1ccccc1Cl)N=C(Nc1nc3ccccc3o1)N2` (centres undefined), the Potency is 11.9 µM (active).
On the same count and under the same terms, as for `O=C1CCCC2=C1C1(CCCC1)N=C(Nc1nc3cc(Br)ccc3o1)N2`, the figure is 7.49 µM (active).
In the case of `O=C1CCCC2=C1C1(CCS(=O)(=O)C1)N=C(Nc1nc3ccccc3o1)N2` (centres undefined), the Potency was 6.68 µM (active).
In the case of `O=C1CCCC2=C1C(c1ccc(Cl)cc1)N=C(Nc1nc3ccccc3o1)N2` (centres undefined), the “activity change, negative = inhibition” value was -19.6%.
Regarding `CC1(C)CC(=O)C2=C(C1)NC(Nc1nc3ccccc3o1)=NC21CCCC1`, the Potency was 6.68 µM (active).
Turning to `Cn1c(NC2=NC3(CCCC3)C3=C(CCCC3=O)N2)nc2ccccc21`, the “activity change, negative = inhibition” value is -25%.
Regarding `CC1(C)N=C(Nc2nc3ccccc3o2)NC2=C1C(=O)CCC2`, the Potency is 47.3 µM (active).
For `COc1cccc(C2N=C(Nc3nc4ccccc4o3)NC3=C2C(=O)CC(C)(C)C3)c1` (centres undefined), the Potency was 37.5 µM (active).
Still for that read-out and setting: then `O=C1CCCC2=C1C1(CCC1)N=C(Nc1nc3ccccc3o1)N2`, with 18.8 µM (active).
Regarding `Cc1ccc(C2N=C(Nc3nc4ccccc4o3)NC3=C2C(=O)CC(C)(C)C3)cc1` (centres undefined), the “activity change, negative = inhibition” value was 2.65%.
Regarding `CC1(C)CC(=O)C2=C(C1)NC(Nc1nc3ccccc3o1)=NC2c1ccccc1Cl` (centres undefined), the Potency was 8.41 µM (active).
`O=C1CCCC2=C1C1(CCSCC1)N=C(Nc1nc3ccccc3o1)N2`: the Potency was 1.06 µM (active).
As for `O=C1CCCC2=C1C1(CCCC1)N=C(Nc1nc3cc4ccccc4cc3o1)N2`, the “activity change, negative = inhibition” value is -18.8%.
For the molecule `O=C1CCCC2=C1C1(CCCC1)N=C(Nc1nc3cc(Cl)ccc3o1)N2`, the Potency is 6.68 µM (active).
